Bioassay records from PubChem.
HPGD inh = inhibitors of human 15-hydroxyprostaglandin dehydrogenase (HPGD). P15428. purified HPGD, NADH fluorescence kinetic, PGE2 substrate. Potency, µM, without a hit: at the highest dose activity change, negative = inhibition, most hits filed as inhibitors. 150,000 tested, 4.3% active; also: potency is read from the fitted curve at half-maximal effect
Target sequence (P15428 whole entry, looked up): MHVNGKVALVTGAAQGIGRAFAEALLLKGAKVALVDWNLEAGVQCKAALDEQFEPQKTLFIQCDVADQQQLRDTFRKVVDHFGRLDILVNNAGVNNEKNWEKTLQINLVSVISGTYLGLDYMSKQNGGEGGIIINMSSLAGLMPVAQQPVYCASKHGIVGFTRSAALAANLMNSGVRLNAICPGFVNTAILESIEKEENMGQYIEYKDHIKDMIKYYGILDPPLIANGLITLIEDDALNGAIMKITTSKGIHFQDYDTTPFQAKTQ
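NADH formation kinetics: reaction with 30 uM PGE2 and 1 mM NAD+ (final), 20 nM enzyme, Tris-HCl pH 8 with Tween 20, after 15 min compound preincubation at room temperature. Fluorescence change, last versus first of five reads.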
KDM4E inh = JMJD2E (human) inhibition | B2RXH2 | JMJD2E catalytic domain, FDH-coupled NADH fluorescence (FDH is formaldehyde dehydrogenase) | Potency, µM (series often up to 57.1 µM), inactives show at the top dose activity change, negative = inhibition, hits mostly inhibitors | 230,000 tested, 1.6% active;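 also: potency is read from the fitted curve at half-maximal effect; 0% = wells with enzyme and -100% = buffer wells without enzyme; nearly all actives have a fitted effect of over 50% in size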
Target sequence (B2RXH2 1-337 limits assumed): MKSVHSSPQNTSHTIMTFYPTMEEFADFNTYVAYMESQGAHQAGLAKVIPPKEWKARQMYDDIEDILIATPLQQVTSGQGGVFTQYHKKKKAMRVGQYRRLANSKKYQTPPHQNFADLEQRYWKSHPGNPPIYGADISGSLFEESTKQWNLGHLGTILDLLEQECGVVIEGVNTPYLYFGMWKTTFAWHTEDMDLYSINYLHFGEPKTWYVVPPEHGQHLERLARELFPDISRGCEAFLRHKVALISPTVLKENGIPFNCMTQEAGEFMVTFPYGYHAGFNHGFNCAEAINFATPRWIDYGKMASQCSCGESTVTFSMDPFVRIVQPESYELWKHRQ
ALDH1A1 block = ALDH1A1 (human) enzyme inhibition; P00352; Purified ALDH1A1, NADH fluorescence, propionaldehyde substrate; Potency, µM (highest dose often 75.3 µM), for inactives: top-dose activity, negative = inhibition, hits mostly inhibitors; 220,000 tested, 7.3% active;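 also: potency is read from the fitted curve at half-maximal effect; plate controls were no enzyme wells and a reference inhibitor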
PNC inhibitor = inhibitors of perinucleolar compartment assembly; PC3M PTB-GFP, PNC prevalence imaging, 16 h; hits give low values; activity change (PNC), negative = inhibition, % at 10 µM; 140,000 tested, 3.1% active;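 active = readout at or below -70, meaning at least 70% loss of cells showing the perinucleolar compartment, a nuclear body marking cancer cells; inconclusive = readout between -30 and a set limit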;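 also: plate controls were DMSO wells for no effect and camptothecin positive control wells for full effect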
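Read-out is percentage of cells bearing a perinucleolar compartment, from automated 20x imaging of fixed, Hoechst-stained PC3M PTB-GFP cells. Cells were seeded 4 h, then exposed 16 h to compound (23 nl of library stock) in duplicate plates.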
The depositor's hits bear a star; ? = inconclusive; . = no result given; [ ] = dose if it differs, or a comment. Most compounds without a hit are left out; they make up all but 11% or so of the library. Unless noted, calls follow the shape of the dose curve; as a rule, active = well fitted inhibition curve with a large enough effect (not every such curve was filed as active); inconclusive = small, poorly fitted or top-dose-only effect, or another doubt; inactive = no such curve, though single readings can be large or run the other way. Unless noted, % is scaled to controls: 0 for no effect and ±100 for the full control effect.

SMILES	HPGD inh	KDM4E inh	ALDH1A1 block	PNC inhibitor
c1ccc(CSc2nnc3c4ccccc4c4ccccc4c3n2)cc1	0%	-5%	?	.
CC(C)Cn1c(O)c(N=NC(=O)c2cccc(S(=O)(=O)N3CCCCC3)c2)c2ccccc21	-12%	-3%	3.5µM*	4
CN1CCN(C(=O)/C(C#N)=C/c2ccc(F)cc2)CC1	.	-6%	1.8µM*	.
O=C(Cc1ccc(S(=O)(=O)N2CCCCC2)s1)Nc1ccc(F)c(F)c1	-11%	1%	?	-86*
O=C(CCC(=O)Nc1ccc(F)cc1)N/N=C/c1ccncc1	.	7%	3%	.
C=CCNC(=S)Nc1cc(S(=O)(=O)N2CCOCC2)ccc1-n1cncn1	-11%	4%	4.5µM*	35
Cn1c(=O)c2cc3c(nc2n(C)c1=O)CC(c1ccccc1)CC3=O (stereo not given)	.	-19%	14µM*	.
Cc1cc(=O)cc2oc3cc(N)c(-c4c(C)cc(O)cc4O)c(C)c3nc1-2	-12%	8.9µM*	-5%	.
CN(C)CCNc1c(N)c(=O)oc2ccccc12	.	-7%	-9%	.
O=C(O)C/C=C(\NC(=O)OCc1ccccc1)C(=O)OCc1ccccc1	.	-7%	0.28µM*	.
CC1CCCCN1S(=O)(=O)c1ccc(NC(=O)c2cccc(-n3cnnn3)c2)cc1 (stereo not given)	22µM*	-10%	25µM*	-11
CCOc1cc(/C=N/NC(=O)c2nn(C)cc2Br)ccc1OCc1ccccc1Cl	-29%	?	2%	-112*
CCN(CC)CCCNc1oc(-c2ccc(OC)c(OC)c2)nc1C#N	?	2.2µM*	?	36
CC(C)(C)CC(C)(C)c1ccc(OCCO)cc1	0%	.	-5%	.
Cc1cc(C)nc(SCc2nnc(SCC#N)n2-c2cccc(Cl)c2)n1	16µM*	3%	9%	-8
O=C(Nc1cccc(C(=O)N2CCCCCC2)c1)c1ccco1	25µM*	2%	4%	48
COc1ccc(C(=O)N2CCC3(CCCN(c4ncccn4)C3)CC2)cc1	-15%	.	-6%	.
N#CC(c1ccccc1)c1ccc2c(C(F)(F)F)cc(C(F)(F)F)nc2n1 (stereo not given)	-11%	-1%	22µM*	7
CCOC(=O)c1c(C)oc2ccc(OCC(N)=O)cc12	-6%	-12%	22%	?
Cc1ccccc1Cn1cnc2c(cnn2C(C)(C)C)c1=O	-28%	4%	16%	8
S=C(NCc1ccccn1)Nc1ccc(Cl)cc1	-11%	1%	?	-17
CC(C)CO/N=C1/[C@H]2O[C@@H]2[C@@H](O)[C@H]2[C@H]1CCn1c(=O)n(Cc3cc4c(cc3Cl)OCO4)c(=O)n12	.	.	1%[13.5 µM]	.
Cc1ccc(NC(=S)N(Cc2ccc(Cl)cc2)Cc2ccc(C(=O)O)cc2)cc1Cl	.	-2%	?	.
C/C(CC(=O)Nc1ccc2c(c1)OCO2)=N\NC(=O)C(c1ccccc1)c1ccccc1	-7%	-12%	3.2µM*	24
CC(C)CC(=O)Nc1ccc(Nc2ccccc2)cc1	11µM*	-2%	0%	-100*
SMILES	HPGD inh	KDM4E inh	ALDH1A1 block	PNC inhibitor
Cc1nc2cc(NCc3ccccc3O)ccc2n1Cc1ccccc1	.	40µM*	?	.
CC(C)CNC(=O)O	-14%	.	-10%[13.5 µM]	.
O=S(=O)(NCCSc1ccc(Cl)cc1)c1ccc2c(c1)OCCO2	-16%	-1%	14µM*	-4
[O-]/[N+](=C\c1ccc(OC(F)F)cc1)c1ccccc1	-24%	-5%	7.9µM*	44
CCN(C(=O)CSc1ncnc2sc(C)c(C)c12)C1CCS(=O)(=O)C1 (stereo not given)	.	-19%	?	.
COc1ccc(C(=O)COC(=O)C2CCN(S(=O)(=O)c3cccc4cccnc34)CC2)cc1	-11%	-6%	-4%	33
CC(=O)NC(NC(C)=O)c1ccc(N(C)C)cc1	-7%	-18%	2.2µM*	27
CC1(C)CC(=O)C(C=NCCN2CCN(C(=O)CC3CCCC3)CC2)=C(O)C1	-6%	-2%	?	-4
COc1ccc2cnn(-c3ccc(OC(F)(F)Cl)cc3)c(=O)c2c1OC	.	?	2%	.
CC(=O)Cc1nnn(-c2cc(C)on2)n1	.	0%	.	.
COc1ccc(OC)c(-n2nnnc2SCC(=O)NCc2ccc3c(c2)OCO3)c1	-9%	7%	13µM*	15
C=CCOC(=O)/C(=C\c1ccccc1)NC(=O)c1ccco1	-10%	1%	1%	-16
O=C(c1ccc(Cl)cc1)c1ccc(OCC(O)CN2CCOCC2)cc1 (stereo not given)	-9%	1%	-1%	?
O=C(C1=C(O)C(=O)N(c2ccccc2)C1c1ccc([N+](=O)[O-])cc1)c1cccs1 (stereo not given)	.	-6%	?	.
Cc1ccc(S(=O)(=O)NCCCCCC(=O)Nc2c(C)n(C)n(-c3ccccc3)c2=O)cc1	.	-6%	13µM*	.
CCN(CCCNC(=O)CCNC(=O)Cn1ccc2ccccc2c1=O)c1ccccc1	-26%	-16%	?	-94*
Cc1ccc(S(=O)(=O)NCC(=O)N(CCc2ccccc2)CC(=O)NCc2ccco2)cc1	-6%	-1%	28µM*	-16
COc1ccc(OC)c(NC(=O)[C@H]2CC=CC[C@H]2C(=O)O)c1	-3%	9%	-2%	59
CCS(=O)(=O)Nc1ccc(-c2nnc(SCC(=O)c3cccc(OC)c3)o2)cc1	?	5%	3.2µM*	?
Cc1cc(C)n(C(=O)CNC(=O)COc2ccccc2)n1	32µM*	1%	11%	-9
Cc1cccc(-n2c(C)cc(C=C(C#N)C#N)c2C)c1	-12%	-3%	4%	19
Cc1cc(C(=O)COC(=O)c2ccc[nH]c2=O)c(C)n1-c1ccc(Br)cc1	-12%	-26%	-3%	?
Cn1nc(C(F)(F)F)c(C(=O)Nc2ccc(F)cc2F)c1Sc1ccc(C(F)(F)F)cc1	?	-7%	12%	33
COc1ccc(-c2ccc(CO)o2)cc1N	.	-6%	?	.
Cc1ccc(/C=C/C(=O)N2CCN(S(=O)(=O)c3c(C)c(C)cc(C)c3C)CC2)o1	25µM*	-18%	14µM*	14
SMILES	HPGD inh	KDM4E inh	ALDH1A1 block	PNC inhibitor
Cc1ccc(S(=O)(=O)N[C@@H](CCc2ccccc2)CC(=O)C(C)(C)C)cc1	.	.	-17%[13.5 µM]	.
COc1ccc2[nH]cc(C(=O)CN3CCCCC3)c2c1	-12%	5%	-16%	21
COC(=O)C1=C(C)N(Cc2ccccc2)C2=C3C(=O)CCCC3[C@@](O)(C(=O)OC)C(=O)N2C1c1ccccc1 (stereo not given in full)	.	.	10%[13.5 µM]	.
Cc1ccc(Cn2c(SCc3cccnc3)nc3c2c(=O)n(C)c(=O)n3C)cc1	8%	-1%	2%	-5
O=C(CN1C(=O)C(=O)c2ccccc21)NC1CCCCC1	-6%	3%	0.89µM*	35
O=C1CCC/C1=c1\s/c(=C\c2cccnc2)c(=O)n1-c1ccccc1	-13%	-3%	6.3µM*	-10
COCCn1c(C(C)C)nc2ccccc21	.	-1%	.	.
C/C(Cl)=C/Cn1c(SC(C)C)nc2c1c(=O)[nH]c(=O)n2C	?	-5%	5µM*	22
O=C(NCC1CCCO1)c1ccc(COc2ccc(Cl)cc2)cc1 (stereo not given)	.	1%	5%	.
CC(C)=CCC/C(C)=C/CO/N=C1/C[C@@H](O)[C@@H](O)[C@@H]2[C@@H]3C(=O)N([C@@H](C)c4ccccc4)C(=O)[C@H]3CC[C@H]12	.	.	2%[13.5 µM]	.
